Measured values taken from PubChem BioAssay (EPA / NIEHS).
The source made the active and inactive calls. The calls were made as follows: active = hit-call score of the fitted dose curve at least 0.9, where 1 is the maximum; inactive = score below 0.9.

read-out: ABC Transporter (ABCC2), ABCC2 (gene 1244); assay: LTEA_HepaRG_ABCC2: Life Technologies and Expression Analysis (LTEA) Assay for ABC Transporter (ABCC2) using HepaRG (AID 2283464); conditions: mRNA level, 48 h; actives raise or lower the signal
Procedure: LTEA_HepaRG is a cell based, multiplexed-readout assay that uses HepaRG, a human liver cell line, with measurements taken at 48 hours after chemical dosing on a 96-well plate.LTEA_HepaRG_ABCC2 is one of 102 assay component(s) measured in the LTEA HepaRG cell culture assay. It is a marker of Steatosis/NR mediated transport.Data from the assay component LTEA_HepaRG_ABCC2 was analyzed into 1 endpoint. This assay endpoint, LTEA_HepaRG_ABCC2, was analyzed with bidirectional fitting relative to DMSO as the negative control and baseline of activity. Using a type of inducible reporter, measures of mRNA induction for gain or loss-of-signal activity can be used to understand regulation of transcription factor activity. To generalize the intended target to other relatable targets, this assay endpoint is annotated to the transporter intended target family, where the subfamily is ABC transporter.
A total of 1060 chemcials from the ToxCast library were tested in eight-point concentration-response experiments. Cell culture and cytotoxicity assays were conducted at Thermo Fisher Scientific's Custom Services facility (Madison, WI). A single lot of human HepaRG cells (Thermo Fisher Scientific, Frederick, MD) was used for the cell culture experiments. 96-well format collagen type I coated plates of human HepaRG cells were prepared using established methods. Briefly, cryopreserved HepaRG cells were thawed, plated at a density of approximately 100,000 cells/well in HepaRG Thaw, Plate, and General Purpose media (HPRG770, Thermo Fisher Scientific), and incubated for 48 hours. 0.5% DMSO was selected as vehicle control to balance the requisite need of DMSO in HepaRG cultures to maintain differentiation (for example, baseline metabolism, proportions of hepatocytes vs. cholangiocytes), while enabling further hepatic receptor pathway activation (for example, PXR and CAR) in response to chemical exposure. 48 hours after plating, the culture medium was replaced with HepaRG Serum-Free Incudtion Media. Cells were exposed to each test chemical in duplicate and maintained in CO2 incubators for another 48 hours. Chemical plates were thawed to room temperature and 200x concentrations of treatment groups were prepared. 8-point conentration-reponse curves were made with the highest exposure at 100 uM, followed by half-log dilutions, all in 0.5% DMSO. Each test plate contained variouse controls, induction positive controls (1mM phenobarbital), cytotoxicity positive controls ([…] aflatoxin B1), vehicle controls (0.5% DMSO), and total lysis controls (0.5% DMSO). Cell morphology images were taken using an Essen IncuCyte FLR automated microscope, with six 96-well plates imaged in about 24 minutes. Images were captured and exported and JPEG files. Spent culture media was transfered to black-well plates for the LDH assay, and remaining media was sorted at -80 C for later use. Cells were treated with RLT buffer and frozen until shipped for gene expression analysis. Total RNA was isolated from the cell suspension in 75 uL of Buffer RLT (Qiagen, Germantown, MD 20874) by Quintiles/Expression Analysis (Durham, NC) using a custom isolation procedure. Total RNA from each plate well was transferred to a preamplification plate. Fluidigm's 96.96 Dynamic ArrayTM (Fluidigm, Amsterdam, the Netherlands) technology was used for gene expression analyses by quantitative reverse transcription polymerase chain reaction (qRT-PCR, performed by Quintiles/Expression Analysis, Durham, NC)89. Standard TaqManTM Assays (Applied Biosystems/ThermoFisher Scientific, Foster City, CA) were used to assess the expression of 93 genes selected based on their selectivity and sensitivity to important hepatic receptors known to be modulated by environmental chemicals; importance in human hepatocyte functionality; and hepatotoxicity. […]

Compound	outcome	AC50
c1ccc(NNc2ccccc2)cc1	inactive	
Clc1ccccc1Cl	inactive	
[Cl-].[Cl-].[Hg+2]	inactive	
CCCCOC(=O)c1ccccc1C(=O)OCc1ccccc1	inactive	
O=[N+]([O-])C(Br)(CO)CO	inactive	
O=C(O)C1C2CCC(O2)C1C(=O)O (stereo not given)	inactive	
O=C1CCCO1	inactive	
Nc1ccc([N+](=O)[O-])cc1	inactive	
OCCOCCO	inactive	
Cn1cc(-c2ccccc2)c(=O)c(-c2cccc(C(F)(F)F)c2)c1		5.1 µM (active)
Cc1ccc([N+](=O)[O-])cc1		13 µM (active)
CNC(=O)Oc1cccc2c1OC(C)(C)C2	inactive	
Cc1ccc(N)c(N)c1	inactive	
OCCCBr	inactive	
O=C(Oc1ccc(Br)cc1)N1CCN2CCC1CC2	inactive	
[O-][Cl+]O	inactive	
CCCCCCCCOC(=O)c1ccc(C(=O)OCCCCCCCC)c(C(=O)OCCCCCCCC)c1	inactive	
Nc1cc(Cl)cc(C(=O)O)c1Cl	inactive	
CN(C)c1ccc(C(=O)c2ccc(N(C)C)cc2)cc1	inactive	
C=CCc1ccc2c(c1)OCO2	inactive	

Compound	outcome	AC50
CCC12COCN1COC2	inactive	
CC(C)(OOC(C)(C)c1ccccc1)c1ccccc1		50 µM (active)
CS(=O)(=O)NC(=O)c1cc(Oc2ccc(C(F)(F)F)cc2Cl)ccc1[N+](=O)[O-]		6.32 µM (active)
Clc1ccc(C(c2ccc(Cl)cc2)C(Cl)(Cl)Cl)cc1		4.19 µM (active)
CCN(CC)N=O	inactive	
CC(C)(C)OOC(C)(C)CCC(C)(C)OOC(C)(C)C	inactive	
c1ccc2c(c1)-c1cccc3cccc-2c13	inactive	
Nc1ccc(N=Nc2ccccc2)cc1		13.2 µM (active)
[As]#[In]	inactive	
O=Cc1ccco1	inactive	
CO[C@@H]1[C@H](OC(=O)NC(=O)CCl)CC[C@]2(CO2)[C@H]1[C@@]1(C)O[C@@H]1CC=C(C)C	inactive	
CCCCCCCCn1sccc1=O	inactive	
CC(C)(C)OOC(=O)c1ccccc1	inactive	
CCC[CH2][Sn]([Cl])([CH2]CCC)[CH2]CCC		3.8 µM (active)
CC(C)N(Cc1ccccc1)C(=O)C(C)(C)C		50 µM (active)
Clc1ccc(Cl)c(Cl)c1	inactive	
CCN(CC)CCO	inactive	
CCOC(=O)[C@]1(c2ccccc2)Oc2ccccc2[C@@H]1N		82.2 µM (active)
COC(=O)Nc1nc2ccccc2[nH]1	inactive	
Cc1cc(N=Nc2ccccc2C)ccc1N		3.17 µM (active)
